Tested on: Vero E6 infected with SARS-CoV-2
Test: inhibition of SARS-CoV-2 cytopathic effect; higher = more antiviral protection, active = above 15
Conditions: 48 h

Measured: inhibition of SARS-CoV-2 cytopathic effect

CN(C)CCC=C1c2ccccc2CCc2ccccc21 [amitriptyline]
inactive: 1 nM -2.51% | 8.33 nM -0.51% | 100 nM 5.58% | 833.33 nM 1.84% | 10000 nM -2.45%

COC(=O)[C@H](CC(C)C)NC(=O)c1ccc(NC[C@@H](N)CS)cc1-c1cccc2ccccc12
inactive: 1 nM -1.19% | 8.33 nM 4.63% | 100 nM -0.9% | 833.33 nM -1.25% | 10000 nM -4.69%

Nc1cc(N2CCCCC2)nc(N)[n+]1[O-] [minoxidil]
inactive: 1 nM 0.37% | 8.33 nM 0.28% | 100 nM -0.2% | 833.33 nM 1.1% | 10000 nM -0.33%

CCN(CC)CCO[C@H]1CC[C@@]2(C)C(=CC[C@@H]3[C@@H]2CC[C@]2(C)C(=O)CC[C@@H]32)C1
active: 10000 nM 19.6%
inactive: 1 nM 1.95% | 8.33 nM 2.95% | 100 nM 1.19% | 833.33 nM 3.83%

O=C1CC2(CCCC2)CC(=O)N1CCNC[C@H]1COc2ccccc2O1
inactive: 1 nM -0.99% | 8.33 nM -2.08% | 100 nM -0.87% | 833.33 nM 0.95% | 10000 nM -2.14%

CN1CCC[C@@H](CC2c3ccccc3Sc3ccccc32)C1 (racemic) [metixene]
active: 10000 nM 42.2%
inactive: 1 nM -0.25% | 8.33 nM 1.09% | 100 nM 1.62% | 833.33 nM -0.01%

CC(=O)C1=C(O)C=C2Oc3c(C(C)=O)c(O)c(C)c(O)c3C2(C)C1=O (stereo not drawn) [usniacin-(+)]
inactive: 1 nM 3.22% | 8.33 nM 2.31% | 100 nM 0.43% | 833.33 nM -1.14% | 10000 nM -4.03%

CC(C)CCNC(=O)[C@H](CC(C)C)NC(=O)[C@H]1O[C@@H]1C(=O)O [loxistatin-acid]
inactive: 1 nM -1.03% | 8.33 nM -1.05% | 100 nM -0.89% | 833.33 nM 0.62% | 10000 nM 2.74%

O=c1n(CCCN2CCN(c3cccc(Cl)c3)CC2)nc2ccccn12 [trazodone]
inactive: 1 nM 0.53% | 8.33 nM 4.07% | 100 nM 0.98% | 833.33 nM -1.12% | 10000 nM -0.82%

O=C(O)[C@@H]1C[C@@H](O)CN1 [L-hydroxyproline]
inactive: 1 nM -3.79% | 8.33 nM -1.12% | 100 nM -0.27% | 833.33 nM -1.36% | 10000 nM -3.93%

CC(C)CNc1ccnc(NCc2csc(-c3ccccc3)n2)n1
inactive: 1 nM 0.06% | 8.33 nM 1.07% | 100 nM 0.03% | 833.33 nM 0.39% | 10000 nM -2.77%

C[C@@H]1O[C@@H]1P(=O)(O)O
inactive: 1 nM 0.82% | 8.33 nM -0.13% | 100 nM -0.02% | 833.33 nM 0.37% | 10000 nM 0.09%

COc1ccc(-c2cc(=O)c3c(OC)c(OC)c(OC)c(OC)c3o2)cc1OC [nobiletin]
inactive: 1 nM -1.63% | 8.33 nM -2.18% | 100 nM -7.44% | 833.33 nM -2.1% | 10000 nM -0.29%

CC1=C(C(=O)OC2CCCCC2)C(c2ccc([N+](=O)[O-])cc2)C2=C(CC(C)(C)CC2=O)N1 (stereo not given)
active: 10000 nM 23.1%
inactive: 1 nM -1.14% | 8.33 nM -1.2% | 100 nM -1.86% | 833.33 nM 1.14%

Cc1c(C(=O)Nc2ccc(N3C[C@@H](C)O[C@@H](C)C3)nc2)cccc1-c1ccc(OC(F)(F)F)cc1 [sonidegib]
inactive: 1 nM 1.64% | 8.33 nM -0.28% | 100 nM -1.14% | 833.33 nM -2.32% | 10000 nM -7.02%

COc1c(C)c2c(c(O)c1C/C=C(\C)CCC(=O)O)C(=O)OC2 [mycophenolic-acid]
inactive: 1 nM -0.65% | 8.33 nM -1.16% | 100 nM 0.96% | 833.33 nM 2.06% | 10000 nM 12.9%

COc1cccc(-c2ccc(NC(=O)C3=C(C(=O)O)CCC3)c(F)c2)c1
inactive: 1 nM 2.25% | 8.33 nM 3.22% | 100 nM 2.16% | 833.33 nM 5.63% | 10000 nM 4.97%

CCc1c2c(nc3ccc(OC(=O)N4CCC(N5CCCCC5)CC4)cc13)-c1cc3c(c(=O)n1C2)COC(=O)[C@]3(O)CC [irinotecan]
inactive: 1 nM -2.2% | 8.33 nM 1.89% | 100 nM 1.85% | 833.33 nM 1.56% | 10000 nM -0.23%

Cn1ncnc1[C@H]1c2n[nH]c(=O)c3cc(F)cc(c23)N[C@@H]1c1ccc(F)cc1 [talazoparib]
inactive: 1 nM 0.71% | 8.33 nM 2.94% | 100 nM 2.17% | 833.33 nM -0.1% | 10000 nM -3.8%

Oc1ccc(Cl)c2c1CCC2 [chlorindanol]
inactive: 1 nM 1.21% | 8.33 nM -1.76% | 100 nM -1.84% | 833.33 nM -1.95% | 10000 nM 4.12%

O=C1/C(=C/c2ccccc2)C[C@@]2(O)[C@H]3Cc4ccc(O)c5c4[C@@]2(CCN3CC2CC2)[C@H]1O5
inactive: 1 nM -2.61% | 8.33 nM 0.97% | 100 nM 1.2% | 833.33 nM 8.78% | 10000 nM -26.4%

C[S+]([O-])CCCCN=C=S (stereo not given) [sulforaphane]
active: 10000 nM 35.2%
inactive: 1 nM -7.22% | 8.33 nM -6.04% | 100 nM -3.89% | 833.33 nM -3.35%

CC(C)Nc1cccnc1N1CCN(C(=O)c2cc3cc(NS(C)(=O)=O)ccc3[nH]2)CC1 [delavirdine]
inactive: 1 nM -1.49% | 8.33 nM -0.85% | 100 nM 1.56% | 833.33 nM 1.65% | 10000 nM 2.87%

COc1ccc(OC)c([C@@H](O)CNC(=O)CN)c1 [midodrine]
inactive: 1 nM 1.29% | 8.33 nM 3.25% | 100 nM -1.42% | 833.33 nM 0.19% | 10000 nM -0.39%

CN[C@@H](C)C(=O)N[C@H](C(=O)N1CCC[C@H]1c1nc(C(=O)c2ccc(F)cc2)cs1)C1CCCCC1
inactive: 1 nM 1.96% | 8.33 nM 2.97% | 100 nM 0.97% | 833.33 nM -3.07% | 10000 nM -4.24%

O=C(/C=C/c1ccc2ccccc2n1)c1ccncc1
inactive: 1 nM -4.3% | 8.33 nM -0.71% | 100 nM -2.06% | 833.33 nM -1.46% | 10000 nM -3.51%

O=C(c1ccc(Nc2nccc(-c3cc4ccccc4s3)n2)cc1)N1CCC(N2CCCC2)CC1
inactive: 1 nM 2.48% | 8.33 nM 3.16% | 100 nM -1.73% | 833.33 nM 2.79% | 10000 nM -18.6%

OC(CCN1CCCCC1)(c1ccccc1)c1ccccc1 [pridinol]
inactive: 1 nM 3.98% | 8.33 nM 4.59% | 100 nM -0.32% | 833.33 nM -9.56% | 10000 nM 0.53%

Cc1ncc(NC(=O)c2ccc(CN3CCN(C)CC3)c(C(F)(F)F)c2)cc1Nc1nccc(-c2cccnc2)n1 [flumatinib]
active: 10000 nM 66.1%
inactive: 1 nM 2.56% | 8.33 nM -0.34% | 100 nM 1.46% | 833.33 nM 3.69%

COc1nccc(-c2c(-c3ccc(F)cc3)ncn2[C@H]2CC[C@H](O)CC2)n1
inactive: 1 nM 5.42% | 8.33 nM 6.4% | 100 nM 3.88% | 833.33 nM 2.66% | 10000 nM 7.7%

CSc1ccc([C@H]2CN3CCC[C@H]3c3ccccc32)cc1 (racemic)
inactive: 1 nM 3.1% | 8.33 nM 1.05% | 100 nM 2.84% | 833.33 nM 3.32% | 10000 nM 1.44%

OCCN1CCN(CC/C=C2/c3ccccc3Sc3ccc(C(F)(F)F)cc32)CC1 [flupentixol]
inactive: 1 nM -4.51% | 8.33 nM 0.12% | 100 nM -2.01% | 833.33 nM -0.29% | 10000 nM 0.08%

CC(CCc1ccccc1)NC(C)C(O)c1ccc(O)cc1 (stereo not given) [buphenine]
inactive: 1 nM 1.42% | 8.33 nM 1.45% | 100 nM -1.15% | 833.33 nM -0.63% | 10000 nM -2.78%

COc1ccccc1OCC(O)CO (stereo not given) [guaifenesin]
inactive: 1 nM 1.29% | 8.33 nM 1.07% | 100 nM 0% | 833.33 nM 0.99% | 10000 nM 0.94%

CCn1cc(-c2ccnc3[nH]c(-c4cccc(CN(C)C)c4)cc23)c(-c2ccc(NC(=O)N(C)C)cc2)n1
inactive: 1 nM 0.02% | 8.33 nM -2.56% | 100 nM -1.67% | 833.33 nM -3.22% | 10000 nM 1.16%

CCc1cc2c(s1)-n1c(C)nnc1CN=C2c1ccccc1Cl [etizolam]
inactive: 1 nM 2.37% | 8.33 nM 2.54% | 100 nM -2.3% | 833.33 nM 3.16% | 10000 nM 2.75%

C[C@@H]1NC(C)(C)CO[C@@]1(O)c1cccc(Cl)c1 [radafaxine]
inactive: 1 nM -2.6% | 8.33 nM 3.35% | 100 nM 6.44% | 833.33 nM 7.12% | 10000 nM -0.21%

COc1ccc(C2C(=O)c3ccccc3C2=O)cc1 [anisindione]
inactive: 1 nM 0.46% | 8.33 nM 1.92% | 100 nM 2.19% | 833.33 nM -3.04% | 10000 nM -1.46%

O=C(O)C1=C(CSc2nnnn2CS(=O)(=O)O)CS[C@@H]2[C@H](NC(=O)[C@H](O)c3ccccc3)C(=O)N12 [Cefonicid (sodium)]
inactive: 1 nM -0.91% | 8.33 nM -1.09% | 100 nM 0.45% | 833.33 nM 0.79% | 10000 nM 1.23%

CN(C)CCN1C(=O)c2cccc3cc(N)cc(c23)C1=O [amonafide]
inactive: 1 nM 4.04% | 8.33 nM 2.14% | 100 nM 1.57% | 833.33 nM 3.27% | 10000 nM -6.16%

Source: the supplement of paper PMC13380429
